Test results reported in PubChem BioAssay (Tox21).
Values joined by “and” are separate entries in the source; they are usually repeats but may differ in a detail not shown here. Equal entries are not always repeated. Records with an inconclusive call do not appear. Entries that show only a call come without a potency. A structure can be active in one record and inactive in another. Active and inactive are the calls of the source. Unless noted, calls follow the shape of the full dose curve.

Legend:
[1] = Nuclear factor erythroid 2-related factor 2/antioxidant responsive element (Nrf2/ARE) small molecule agonists: qHTS cell viability counter screen in human keratinocytes (AID 1919968; active = well fitted cell-killing curve with a large enough effect in the repeat runs; also: nearly all actives have a fitted effect of over 55% in size)
Outline: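 HaCaT ARE reporter line, 1,500 cells/well; 5 h settle, 37 C/5% CO2; cpd in DMSO pinned; 23 h exposure; CellTiter-Fluor, 1 h; fluorescence.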

[2] = Nuclear factor erythroid 2-related factor 2/antioxidant responsive element (Nrf2/ARE) small molecule agonists: luciferase reporter gene qHTS assay in human keratinocytes (AID 1919969); also: nearly all actives have a fitted effect of over 35% in size; also: potency is read from the fitted curve at half-maximal effect
[3] = G protein-coupled receptor (GPCR) small molecule agonists, calcium flux assay: HEK293 wild type cell line counter screen (AID 1920065)
Outline: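 Kinetic fluorescence at Ex/Em 480/540, recorded every second over 3 min, served as the read-out after compound addition. Each compound was tested at 15 concentrations in triplicate on cells pre-loaded with calcium dye for 1 h.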

[4] = p53 small molecule agonists, cell-based qHTS assay with human liver microsomes (AID 1963577);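 also: p53 response element beta-lactamase reporter cells with liver microsomes plus NADPH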
Outline: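 p53RE-bla cells; 5 h settle, 37 C/5% CO2; cpd + HLM 0.5 mg/mL + NADPH 0.5 mg/mL (final); 16 h 37 C; LiveBLAzer 2 h RT dark; fluorescence readout.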

[5] = p53 small molecule agonists, cell-based qHTS assay with rat liver microsomes (AID 1963578)
Outline: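 Rat liver microsome activation: microsomes 0.5 mg/mL, NADPH 0.5 mg/mL final; p53RE-bla cells, 16 h 37 C; LiveBLAzer readout, 2 h RT dark.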

[6] = p53 small molecule agonists, cell-based qHTS assay with human liver microsomes: qHTS cell viability counter screen (AID 1963579); also: nearly all actives have a fitted effect of over 45% in size; also: potency is read from the fitted curve at half-maximal effect
Outline: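 Luminescent CellTiter-Glo read-out, 30 min at room temperature, gauged cytotoxicity in p53RE-bla cells exposed 16 h at 37 C to DMSO-dissolved compounds with metabolic activation by human liver microsomes and NADPH, each 0.5 mg/mL final.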

[7] = p53 small molecule agonists, cell-based qHTS assay with rat liver microsomes: qHTS cell viability counter screen (AID 1963580); also: nearly all actives have a fitted effect of over 45% in size
Outline: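 HCT-116 p53RE-bla, 4,000 cells/well, 5 h pre-incubation; cpd + rat liver microsomes 0.5 mg/mL + NADPH 0.5 mg/mL (final); 16 h, 37 C; CellTiter-Glo, 30 min RT; luminescence.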

[8] = p53 small molecule agonists, cell-based qHTS assay: qHTS cell viability counter screen (AID 1963581); also: nearly all actives have a fitted effect of over 45% in size
Outline: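 HCT-116 p53RE-bla cells, 4,000/well, plated 5 h before compound pin transfer; 16 h at 37 C; bla substrate 2 h RT; then CellTiter-Glo, 30 min RT, luminescence.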

[9] = p53 small molecule agonists, cell-based qHTS assay (AID 1963582; active = well fitted activation curve with a large enough effect in the signal ratio in the repeat runs, not every such curve was filed as active; the % refers to the signal ratio)
Outline: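 Reporter line: p53RE-bla. Pre-incubation 5 h, 37 C, 5% CO2; compound (DMSO, pin tool) 16 h, 37 C; B/G FRET substrate 2 h RT; fluorescence intensity read.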

[10] = biological target: 5-hydroxytryptamine receptor 2A (Homo sapiens) (UniProt P28223); experiment: 5-hydroxytryptamine receptor 2A (HTR2A) small molecule antagonists, cell-based qHTS assay (AID 1963586); also: nearly all actives have a fitted effect of over 45% in size
5-hydroxytryptamine receptor 2A (Homo sapiens), sequence (P28223 whole entry, looked up): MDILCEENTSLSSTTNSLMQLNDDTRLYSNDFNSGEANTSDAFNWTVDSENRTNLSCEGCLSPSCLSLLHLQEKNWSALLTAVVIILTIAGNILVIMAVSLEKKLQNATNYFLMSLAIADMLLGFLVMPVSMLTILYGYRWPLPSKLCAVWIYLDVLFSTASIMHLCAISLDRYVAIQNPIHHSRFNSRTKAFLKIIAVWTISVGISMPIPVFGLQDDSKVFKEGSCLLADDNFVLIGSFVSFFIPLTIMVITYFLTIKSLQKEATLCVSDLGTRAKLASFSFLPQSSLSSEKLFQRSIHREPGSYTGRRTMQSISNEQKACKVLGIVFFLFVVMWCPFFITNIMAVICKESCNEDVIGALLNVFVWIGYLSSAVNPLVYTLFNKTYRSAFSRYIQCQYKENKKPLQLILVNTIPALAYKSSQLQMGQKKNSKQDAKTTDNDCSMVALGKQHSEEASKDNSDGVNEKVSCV
Outline: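 Antagonist-mode intracellular calcium assay: DOI (4 nM) added after 5 min compound pre-incubation at room temperature to dye-loaded HTR2A-CHO cells. Fluorescence followed for 3 min, sampled every second.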

[11] = biological target: 5-hydroxytryptamine receptor 2A (Homo sapiens) (UniProt P28223); experiment: 5-hydroxytryptamine receptor 2A (HTR2A) small molecule agonists, cell-based qHTS assay (AID 1963587); also: nearly all actives have a fitted effect of over 30% in size; also: potency is read from the fitted curve at half-maximal effect
Outline: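 Kinetic calcium-flux fluorescence (2 min, 1 sec intervals) after compound addition in agonist mode. HTR2A-CHO cells were cultured 18 h, then dye-loaded 1 h at 37 C.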

[12] = cAMP Responsive Elements (CRE) small molecule agonists, cell-based qHTS assay (AID 1963590)
Outline: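 HEK 293T CRE-bla, 2,000 cells/well, 18 h preincubation 37 C/5% CO2; cpds (DMSO) pinned, 3 h; LiveBLAzer B/G FRET substrate, 2 h RT.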

[13] = cAMP Responsive Elements (CRE) small molecule antagonists, cell-based qHTS assay (AID 1963591; active = well fitted inhibition curve with a large enough effect in the signal ratio in the repeat runs, not every such curve was filed as active; the % refers to the signal ratio)
Outline: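 Beta-lactamase reporter read by FRET substrate (LiveBLAzer B/G) after 2 h at room temperature. CRE-bla HEK293T cells had received compound plus 0.25 uM (final) NKH477 for 3 h at 37 °C.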

[14] = biological target: Beta-2 adrenergic receptor (Homo sapiens) (UniProt P07550); experiment: Adrenergic beta2 receptor (ADRB2) small molecule antagonists, cell-based qHTS assay (AID 1963592); also: nearly all actives have a fitted effect of over 50% in size; also: potency is read from the fitted curve at half-maximal effect
Beta-2 adrenergic receptor (Homo sapiens), sequence (P07550 whole entry, looked up): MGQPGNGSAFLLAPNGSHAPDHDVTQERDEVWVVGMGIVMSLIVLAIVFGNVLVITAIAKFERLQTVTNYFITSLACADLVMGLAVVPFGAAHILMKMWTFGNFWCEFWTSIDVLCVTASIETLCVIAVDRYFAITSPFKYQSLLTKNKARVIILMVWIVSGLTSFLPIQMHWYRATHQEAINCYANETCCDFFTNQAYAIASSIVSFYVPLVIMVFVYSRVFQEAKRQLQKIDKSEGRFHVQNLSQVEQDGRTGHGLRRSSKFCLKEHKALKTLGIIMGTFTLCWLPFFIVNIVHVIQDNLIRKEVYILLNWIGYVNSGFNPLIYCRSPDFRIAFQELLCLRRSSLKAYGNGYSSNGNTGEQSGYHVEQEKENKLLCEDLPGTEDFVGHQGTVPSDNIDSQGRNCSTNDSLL
Outline: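 Cells (CHO, stable ADRB2 overexpression) incubated 18-20hr at 37C; compounds added from DMSO; agonist mix (1nM isoproterenol, 100uM IBMX, 25uM Ro-20-1724) added; 0.5hr RT; d2-cAMP and anti-cAMP-cryptate added; 1hr RT; 665/615 nm read.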

[15] = biological target: Beta-2 adrenergic receptor (Homo sapiens) (UniProt P07550); experiment: Adrenergic beta2 receptor (ADRB2) small molecule agonists, cell-based qHTS assay (AID 1963593);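 also: CHO cells stably overexpressing human ADRB2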
Outline: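 CHO cells stably over-expressing ADRB2 were plated overnight at 37C, then dosed with compounds plus a stimulation mix containing 100uM IBMX and 25uM Ro-20-1724 for 0.5hr at room temperature. cAMP was measured by HTRF competition, 1hr.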

[16] = biological target: D(2) dopamine receptor (Homo sapiens) (UniProt P14416); experiment: Dopamine D2 receptor (DRD2) small molecule antagonists, cell-based qHTS assay (AID 1963595; active = well fitted inhibition curve with a large enough effect in the signal ratio in the repeat runs, with a control signal flat; the % refers to the signal ratio)
D(2) dopamine receptor (Homo sapiens), sequence (P14416 whole entry, looked up): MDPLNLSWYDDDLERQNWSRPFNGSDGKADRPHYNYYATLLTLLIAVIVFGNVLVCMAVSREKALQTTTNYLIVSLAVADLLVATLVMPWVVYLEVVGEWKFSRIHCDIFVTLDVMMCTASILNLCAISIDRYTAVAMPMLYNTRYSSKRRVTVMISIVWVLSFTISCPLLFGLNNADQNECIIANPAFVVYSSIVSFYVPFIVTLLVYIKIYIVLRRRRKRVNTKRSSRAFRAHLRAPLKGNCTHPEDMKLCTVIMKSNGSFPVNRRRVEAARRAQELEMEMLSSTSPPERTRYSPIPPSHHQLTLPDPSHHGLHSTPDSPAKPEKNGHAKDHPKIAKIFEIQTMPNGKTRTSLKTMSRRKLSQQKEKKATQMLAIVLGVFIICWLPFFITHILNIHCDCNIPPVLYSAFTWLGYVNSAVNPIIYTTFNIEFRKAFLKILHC
Outline: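 Antagonist mode in DRD2-HEK293 cells: after compound addition with 0.1 mM Ro20-1724, cells received quinpirole (12 nM) and NKH477 (200 nM) for 30 min at room temperature; HTRF cAMP read after 1 h detection.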

[17] = biological target: Muscarinic acetylcholine receptor M1 (Homo sapiens) (UniProt P11229); experiment: Cholinergic receptor muscarinic 1 (CHRM1) small molecule antagonists, cell-based qHTS assay (AID 1963588); also: nearly all actives have a fitted effect of over 40% in size
Muscarinic acetylcholine receptor M1 (Homo sapiens), sequence (P11229 whole entry, looked up): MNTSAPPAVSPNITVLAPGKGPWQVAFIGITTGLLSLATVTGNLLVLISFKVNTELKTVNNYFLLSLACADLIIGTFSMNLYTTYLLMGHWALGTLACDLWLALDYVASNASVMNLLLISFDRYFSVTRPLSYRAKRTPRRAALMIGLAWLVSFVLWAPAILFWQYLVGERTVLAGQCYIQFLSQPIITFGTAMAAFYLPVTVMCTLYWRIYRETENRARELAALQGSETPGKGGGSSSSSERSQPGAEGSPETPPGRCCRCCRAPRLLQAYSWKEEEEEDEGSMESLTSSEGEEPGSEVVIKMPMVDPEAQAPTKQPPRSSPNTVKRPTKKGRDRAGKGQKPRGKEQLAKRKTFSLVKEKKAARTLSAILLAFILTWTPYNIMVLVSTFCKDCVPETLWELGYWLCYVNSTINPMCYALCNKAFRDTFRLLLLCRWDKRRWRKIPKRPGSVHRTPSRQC
Outline: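 CHRM1-CHO calcium-flux assay, antagonist mode. Cells were seeded 18 h, dye-loaded 1 h at 37 C and given compound for 5 min at RT, then acetylcholine was added at 50nM. FDSS fluorescence was read 3 min; 15 concentrations, three runs.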

[18] = biological target: Muscarinic acetylcholine receptor M1 (Homo sapiens) (UniProt P11229); experiment: Cholinergic receptor muscarinic 1 (CHRM1) small molecule agonists, cell-based qHTS assay (AID 1963589); also: nearly all actives have a fitted effect of over 35% in size
Outline: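 Human M1 in stable CHO line; 18 h plating, 1 h dye load 37 C; cpd added (agonist mode); Ca2+ fluorescence kinetic read, 1 s intervals; 15 conc, 3 runs.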

[19] = biological target: D(2) dopamine receptor (Homo sapiens) (UniProt P14416); experiment: Dopamine D2 receptor (DRD2) small molecule agonists, cell-based qHTS assay (AID 1963594); also: nearly all actives have a fitted effect of over 35% in size
Outline: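 cAMP accumulation in DRD2-HEK293 cells measured by HTRF after 1 h detection; compounds added 10 min before NKH477 (200nM […]) forskolin-analogue stimulation, 30 min at room temperature, with Ro20-1724 present at 0.1 mM final.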

Row | Structure (SMILES) | Potency [1] | Potency [2] | Potency [3] | Potency [4] | Potency [5] | Potency [6] | Potency [7] | Potency [8] | Potency [9] | Potency [10] | Potency [11] | Potency [12] | Potency [13] | Potency [14] | Potency [15] | Potency [16] | Potency [17] | Potency [18] | Potency [19]
1 | C[C@H]1C(=O)O[C@@H]2CCN3CC=C(COC(=O)[C@](C)(O)[C@]1(C)O)[C@H]23 | inactive | inactive | inactive | inactive | inactive | inactive | inactive | inactive | inactive | inactive | inactive | inactive | inactive | inactive | inactive | inactive |  |  | 
2 | CCOP(=S)(OCC)SCSc1cc(Cl)ccc1Cl | inactive | inactive | inactive | inactive | inactive | inactive | inactive | inactive | inactive | inactive | inactive | inactive | inactive | inactive |  | inactive | inactive | inactive | inactive
3 | COC(=O)c1ccccc1N | inactive | inactive | inactive | inactive |  | inactive | inactive | inactive | inactive | inactive | inactive | inactive | inactive | inactive | inactive | inactive |  | inactive | inactive
4 | Cc1ccc(N=C=O)cc1N=C=O | inactive | 62.7 µM (active) and 48.6 µM (active) | inactive | inactive | inactive | inactive | inactive | inactive | inactive | inactive | inactive | inactive | inactive | inactive | inactive | inactive | inactive |  | inactive
5 | Cn1cc(-c2ccccc2)c(=O)c(-c2cccc(C(F)(F)F)c2)c1 | inactive | inactive | inactive | inactive | inactive | inactive | inactive | inactive | inactive | inactive | inactive | inactive | inactive | 29.9 µM (active) and inactive |  |  | inactive | inactive | inactive
6 | O=[N+]([O-])c1ccccc1-c1ccccc1 | inactive | inactive | inactive | inactive | inactive | inactive | inactive | inactive | inactive | inactive | inactive | inactive | inactive | inactive |  | inactive | inactive | inactive | inactive
7 | Nc1c(Cl)c(Cl)nc(C(=O)O)c1Cl | inactive | inactive | inactive | inactive | inactive | inactive | inactive | inactive | inactive | inactive | inactive |  | inactive | inactive |  | inactive | inactive | inactive | inactive
8 | O=C(O)C(Cl)(Cl)Br | inactive | inactive | inactive | inactive | inactive | inactive | inactive | inactive | inactive | inactive | inactive | inactive | inactive |  | inactive | inactive | inactive | inactive | inactive
9 | Cc1ccccc1O | inactive | inactive | inactive | inactive | inactive | inactive | inactive |  |  | inactive | inactive | inactive | inactive | inactive | inactive | inactive | inactive |  | inactive
10 | CCCCOP(=O)(CCCC)OCCCC | inactive | inactive | inactive | inactive | inactive | inactive | inactive | inactive | inactive |  | 19.5 µM (active) | inactive |  | inactive | inactive | inactive | inactive | inactive | 
11 | Cc1cc(-c2ccc(N)c(C)c2)ccc1N | inactive | inactive | inactive | inactive | inactive | inactive and 4.07 µM (active) |  | inactive | inactive | inactive | inactive | inactive | inactive |  |  | inactive | inactive | inactive | inactive
12 | CCC(Br)(CC)C(=O)NC(N)=O | inactive | inactive | inactive | inactive |  | inactive | inactive | inactive | inactive | inactive | inactive | inactive | inactive | inactive |  | inactive | inactive | inactive | inactive
13 | CCBr | inactive | inactive | inactive | inactive | inactive | inactive | inactive | inactive | inactive | inactive | inactive | inactive | inactive | inactive |  | inactive | inactive | inactive | inactive
14 | O=C(Cl)C(Cl)Cl | inactive | inactive | inactive | inactive | inactive | inactive | inactive |  | inactive | inactive | inactive | inactive | inactive | inactive |  | inactive |  | inactive | inactive
